Experimental findings from PubChem BioAssay are described below.

The structures appear in SMILES notation. The source made the active and inactive calls.

For one experiment, the target named is Albumin (Bos taurus) (UniProt P02769). Nature of the experiment: compounds binding labelled BSA control protein – biochemical, small-molecule microarray, Alexa647 label, 635/667 nm fluorescence, artefact control for SMM control protein annotation, profiling panel (AID 1118).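 Note: score merges 667 nm emission intensity and signal-to-noise per printed compound spot.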 Particulars: BSA-A647 binding, fluorescence 635 nm, higher = more signal.
Experiment [1] is described as follows: probe aXIP binding to arrayed compounds – biochemical, NeuroSMM set, 635/667 nm fluorescence, primary screen (AID 1119).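 Note: probe is the protein aXip251-270 applied at 1 µg/mL to compound-printed slides; binding of probe to printed compounds measured as 667 nm fluorescence plus signal to noise.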 Particulars: small-molecule microarray, higher = more signal, called active from +8 up or from −8 down.
A short description of experiment [2]: probe aNOTCH3 binding on compound microarray – biochemical, small-molecule microarray, 635/667 nm fluorescence, primary screen (AID 1120).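 Note: probe is a biotin-tagged antibody raised against NOTCH3 rather than NOTCH3 protein; score merges spot fluorescence near 667 nm with spot signal to noise.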 Conditions: higher = more signal.
A short description of experiment [3]: probe aNOTCH2 binding on compound microarray – biochemical, small-molecule microarray, 635/667 nm fluorescence, primary screen (AID 1121).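 Note: score merges feature fluorescence read at 667 nm with its signal to noise.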 Conditions: higher = more signal.
The target in experiment [4] is Carbonic anhydrase 2 (Homo sapiens) (UniProt P00918). Nature of the experiment: compounds binding carbonic anhydrase 2 – biochemical, small-molecule microarray, Alexa647-labelled CAII, profiling panel (AID 1122). Conditions: CAII-A647 binding fluorescence, higher = more signal.
The nature of experiment [5]: COS7 lysate on small-molecule microarray, probe aHis, 635 nm (AID 1123).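 Note: z-score combines 667nm fluorescence intensity with signal-to-noise per printed compound spot.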 Conditions: COS7 cell lysate, fluorescence, higher = more signal.
Experiment [6] in a line: probe aLAP1 signal on lysate-treated microarray – cell lysate, small-molecule microarray, COS7 lysate, primary screen (AID 1124).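 Note: lysate comes from COS7 cells expressing LAP1 and is applied at 0.3 µg/mL; score merges spot fluorescence near 667 nm with signal-to-noise over triplicate slides.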 Particulars: probe aLAP1, fluorescence, higher = more signal.
The subject of a further experiment is Sam68 (KHDRBS1). Nature of the experiment: compounds binding KHDRBS1 protein – biochemical, small-molecule microarray, 635 nm fluorescence, primary screen (AID 1125).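 Note: score merges 667 nm channel intensity with signal to noise over triplicate slides.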 Conditions: higher = more signal.
Experiment [7] relates to Chordin-like protein 2 (CHRDL2). Put plainly: compounds binding chordin-like 2 – biochemical, small-molecule microarray, 635 nm fluorescence, primary screen (AID 1126).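 Note: printed compound slides probed with Chrdl2 protein at 4 µg/mL for 1 h at 4 C; score merges 667 nm emission intensity with signal to noise over three replicate slides.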 Particulars: fluorescence 635 nm, higher = more signal.
Experiment [8] has as its target Concanavalin-A (Canavalia ensiformis) (UniProt P02866). Put plainly: compounds binding concanavalin A lectin – biochemical, small-molecule microarray, Alexa647 label, 635 nm, artefact control for SMM control protein annotation, primary screen (AID 1127).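 Note: z combines 667 nm emission intensity with signal-to-noise across three replicate slides.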 Particulars: ConA-A647 binding fluorescence, higher = more signal.
Experiment [9] is described as follows: compounds binding Alexa647 anti-His antibody – biochemical, small-molecule microarray, 635 nm fluorescence, artefact control for SMM control protein annotation, primary screen (AID 1128).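 Note: score merges feature fluorescence with signal-to-noise for each printed compound spot.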 Conditions: higher = more signal.
Experiment [10] relates to Human papillomavirus type 1a E7 protein (residues 1-88). Put plainly: HPV1a E7 small-molecule binders, primary screen, biochemical, small-molecule microarray, residues 1-88, 635 nm (AID 1129). Conditions: small-molecule microarray binding, fluorescence 635 nm; higher = more signal.
Experiment [11] deals with Focal adhesion kinase 1 (Homo sapiens) (UniProt Q05397). Put plainly: PTK2 protein binding on printed compound slides – biochemical, small-molecule microarray, 635/667 nm fluorescence, BSA, DTT, primary screen (AID 1130).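 Note: composite of spot emission at 667 nm and signal to noise over triplicate slides.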 Conditions: 635 nm fluorescence, higher = more signal.
Experiment [12] concerns Fibrinogen (Alexa647-labelled). Nature of the experiment: Alexa647-fibrinogen binding to printed small molecules – biochemical, small-molecule microarray, 635/667 nm fluorescence, artefact control for SMM control-protein annotation, profiling panel (AID 1131).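 Note: z-score merges 667 nm fluorescence with per-spot signal-to-noise over triplicate slides.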 Particulars: fibrinogen-A647 binding fluorescence, higher = more signal.
Experiment [13] addresses Follistatin (Homo sapiens) (UniProt P19883). Put plainly: FST protein binding to printed compounds – biochemical, small-molecule microarray, 635/667 nm fluorescence, primary screen (AID 1132). Particulars: 635 nm fluorescence, higher = more signal.
In experiment [14] the target is Fibroblast growth factor 2 (Homo sapiens) (UniProt P09038). Put plainly: basic fibroblast growth factor binding to printed compounds – biochemical, small-molecule microarray, 635/667 nm fluorescence, primary screen (AID 1133). Conditions: FGF2, fluorescence 635/667, higher = more signal.
Experiment [15] in a line: JC-1 mitochondrial potential readout, lung cancer cells – cell-based, A549, JC-1 fluorescence, basal, 24 h, 100 nL, profiling panel (AID 1138).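 Note: A549 lung adenocarcinoma cells under basal conditions with no added stimulus; test concentration not given here.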 Conditions: higher = more signal.
The next experiment deals with Lefty1. Put plainly: Lefty1 protein binding to printed compounds – biochemical, small-molecule microarray, 635/667 nm fluorescence, primary screen (AID 1139). Particulars: fluorescence 635/667, higher = more signal.
The test system of experiment [16] is wheat germ agglutinin (Triticum aestivum), Alexa647-labelled. Nature of the experiment: Alexa647-WGA lectin binding to printed small molecules – biochemical, small-molecule microarray, 635/667 nm fluorescence, artefact control for SMM control-protein annotation, profiling panel (AID 1140).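 Note: score merges 667 nm feature emission with signal to noise over triplicate slides.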 Particulars: WGA-A647 binding, 635 nm fluorescence, higher = more signal.

For experiment [17], the target named is Luciferin 4-monooxygenase (Photinus pyralis) (UniProt P08659). Nature of the experiment: inhibition of purified Photinus pyralis luciferase – biochemical, luminescence, purified enzyme, 2006 set, primary screen (AID 1141).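 Note: cell-free assay with purified firefly luciferase at 100 ng per well in PBS; test concentration not given here.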 Conditions: purified firefly luciferase, SteadyGlo luminescence, 30 min; higher = more signal, called active from +8 up or from −8 down.
Luciferin 4-monooxygenase (Photinus pyralis), sequence (P08659 whole entry, looked up): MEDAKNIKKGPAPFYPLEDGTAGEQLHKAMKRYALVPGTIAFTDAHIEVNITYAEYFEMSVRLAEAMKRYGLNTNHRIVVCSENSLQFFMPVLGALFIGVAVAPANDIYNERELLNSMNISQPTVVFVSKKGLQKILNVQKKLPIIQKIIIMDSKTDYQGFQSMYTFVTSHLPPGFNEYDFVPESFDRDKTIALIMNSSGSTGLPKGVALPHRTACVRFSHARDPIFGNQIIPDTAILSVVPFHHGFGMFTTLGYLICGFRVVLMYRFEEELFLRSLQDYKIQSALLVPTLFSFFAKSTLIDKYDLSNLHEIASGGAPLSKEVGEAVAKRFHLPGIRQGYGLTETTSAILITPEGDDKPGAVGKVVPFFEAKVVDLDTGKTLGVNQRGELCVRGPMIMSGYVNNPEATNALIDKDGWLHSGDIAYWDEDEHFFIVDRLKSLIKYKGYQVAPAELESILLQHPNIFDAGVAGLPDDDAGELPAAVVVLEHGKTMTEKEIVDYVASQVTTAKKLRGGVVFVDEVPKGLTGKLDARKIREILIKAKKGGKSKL

Albumin (Bos taurus), sequence (P02769 whole entry, looked up): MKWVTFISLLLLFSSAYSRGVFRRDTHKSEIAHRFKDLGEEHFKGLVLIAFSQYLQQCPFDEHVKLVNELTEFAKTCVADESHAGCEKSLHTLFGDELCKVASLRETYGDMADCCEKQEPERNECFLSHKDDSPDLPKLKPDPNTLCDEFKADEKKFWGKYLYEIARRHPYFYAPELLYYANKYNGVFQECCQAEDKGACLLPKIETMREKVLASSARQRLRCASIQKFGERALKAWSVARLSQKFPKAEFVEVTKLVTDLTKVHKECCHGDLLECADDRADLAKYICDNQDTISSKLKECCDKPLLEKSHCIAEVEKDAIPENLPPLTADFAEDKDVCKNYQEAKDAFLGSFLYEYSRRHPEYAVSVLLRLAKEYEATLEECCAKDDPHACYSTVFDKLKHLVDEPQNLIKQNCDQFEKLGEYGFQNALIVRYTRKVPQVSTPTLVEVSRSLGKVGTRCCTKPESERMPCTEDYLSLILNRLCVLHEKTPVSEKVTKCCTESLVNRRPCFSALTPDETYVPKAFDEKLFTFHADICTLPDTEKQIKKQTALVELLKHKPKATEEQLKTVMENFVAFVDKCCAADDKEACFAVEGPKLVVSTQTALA
Follistatin (Homo sapiens), sequence (P19883 whole entry, looked up): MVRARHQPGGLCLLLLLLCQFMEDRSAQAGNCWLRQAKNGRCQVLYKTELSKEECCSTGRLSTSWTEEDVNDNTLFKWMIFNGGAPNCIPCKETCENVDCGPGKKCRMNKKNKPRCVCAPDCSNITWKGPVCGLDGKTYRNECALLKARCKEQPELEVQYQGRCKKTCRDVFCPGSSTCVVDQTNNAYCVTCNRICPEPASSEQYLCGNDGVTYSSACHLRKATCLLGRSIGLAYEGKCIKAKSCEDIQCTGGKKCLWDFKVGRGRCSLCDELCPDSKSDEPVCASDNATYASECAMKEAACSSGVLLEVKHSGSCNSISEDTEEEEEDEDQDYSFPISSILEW
Fibroblast growth factor 2 (Homo sapiens), sequence (P09038 whole entry, looked up): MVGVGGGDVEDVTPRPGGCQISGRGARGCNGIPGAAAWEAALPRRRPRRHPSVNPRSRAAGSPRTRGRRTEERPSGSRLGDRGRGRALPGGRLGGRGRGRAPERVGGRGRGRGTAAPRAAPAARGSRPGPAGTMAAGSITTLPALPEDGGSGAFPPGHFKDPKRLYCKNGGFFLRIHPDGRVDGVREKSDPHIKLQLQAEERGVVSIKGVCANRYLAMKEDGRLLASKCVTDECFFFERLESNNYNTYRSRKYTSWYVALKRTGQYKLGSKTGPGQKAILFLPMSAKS
Concanavalin-A (Canavalia ensiformis), sequence (P02866 whole entry, looked up): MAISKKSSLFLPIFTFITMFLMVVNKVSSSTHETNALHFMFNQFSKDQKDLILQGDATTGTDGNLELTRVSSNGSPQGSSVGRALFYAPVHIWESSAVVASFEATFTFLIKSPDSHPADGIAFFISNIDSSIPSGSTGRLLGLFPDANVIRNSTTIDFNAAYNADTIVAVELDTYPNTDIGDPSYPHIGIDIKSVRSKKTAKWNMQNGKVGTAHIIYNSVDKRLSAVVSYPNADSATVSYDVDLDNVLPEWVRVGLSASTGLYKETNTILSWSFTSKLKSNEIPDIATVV
Focal adhesion kinase 1 (Homo sapiens), sequence (Q05397 whole entry, looked up): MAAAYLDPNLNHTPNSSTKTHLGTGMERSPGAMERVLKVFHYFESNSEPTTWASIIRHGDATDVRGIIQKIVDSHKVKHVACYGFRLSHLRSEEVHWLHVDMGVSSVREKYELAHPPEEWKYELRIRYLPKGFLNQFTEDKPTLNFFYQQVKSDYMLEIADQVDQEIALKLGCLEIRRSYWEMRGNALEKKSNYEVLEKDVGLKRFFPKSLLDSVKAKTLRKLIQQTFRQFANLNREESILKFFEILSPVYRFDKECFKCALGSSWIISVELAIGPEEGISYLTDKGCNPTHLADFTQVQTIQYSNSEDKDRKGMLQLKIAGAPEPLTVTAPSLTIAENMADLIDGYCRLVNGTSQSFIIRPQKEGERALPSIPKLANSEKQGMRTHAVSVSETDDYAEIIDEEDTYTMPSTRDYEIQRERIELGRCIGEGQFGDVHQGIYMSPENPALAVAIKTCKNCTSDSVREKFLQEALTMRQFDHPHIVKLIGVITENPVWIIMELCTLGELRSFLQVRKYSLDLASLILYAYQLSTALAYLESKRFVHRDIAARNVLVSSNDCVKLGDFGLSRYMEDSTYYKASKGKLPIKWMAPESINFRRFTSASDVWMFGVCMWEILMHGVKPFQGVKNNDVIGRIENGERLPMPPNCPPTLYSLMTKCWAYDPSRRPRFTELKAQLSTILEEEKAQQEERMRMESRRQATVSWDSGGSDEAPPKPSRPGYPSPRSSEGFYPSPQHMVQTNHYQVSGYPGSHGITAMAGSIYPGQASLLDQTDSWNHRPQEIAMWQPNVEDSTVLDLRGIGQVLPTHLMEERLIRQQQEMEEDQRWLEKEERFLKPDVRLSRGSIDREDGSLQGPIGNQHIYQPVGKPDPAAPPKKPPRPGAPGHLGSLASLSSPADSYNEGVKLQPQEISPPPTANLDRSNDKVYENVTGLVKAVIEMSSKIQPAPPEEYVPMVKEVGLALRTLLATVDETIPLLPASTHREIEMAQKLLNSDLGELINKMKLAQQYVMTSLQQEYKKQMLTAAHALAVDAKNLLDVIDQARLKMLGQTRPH

Take `N#Cc1ccc(NN2C(C(O)c3cc(C(F)(F)F)cc(C(F)(F)F)c3)C=CC3C(=O)N(c4ccccc4)C(=O)C32)cc1` (stereo not given): the composite z-score with Albumin (Bos taurus) was 0.996; in experiment [2] it was 0.425; in experiment [3] it was 0.0388; in experiment [4], 0.612; in [5], 2.82; in [6] it was 0.557. For the same compound, the composite z-score in the experiment on Sam68 (KHDRBS1) is 1.33; in [7] it was -0.904; in [8], 1.19; in [9] it was 0.94; in experiment [10], 1.17; in [11], 0.756. Besides, the composite z-score is 0.932 in experiment [12]; 1.11 in [13]; -0.477 in experiment [14]; 0.265 in the experiment with Lefty1; 1.16 in experiment [16]. In addition, in experiment [1], the composite Z-score was 0.239 (inactive). Besides, the z-score in experiment [15] was 0.277; in experiment [17], -0.514 (inactive).

`CCc1cc2c(nc1CC)CCN(CCC(C)=NOC(C)CN1CCCc3nc(C)c(C)cc31)C2` (stereo not given): the composite z-score stood at 0.263 with Albumin (Bos taurus); 0.724 in experiment [2]; 0.271 in experiment [3]; 0.461 in [4]; 1.18 in [5]; 0.0412 in experiment [6]. Also, the composite z-score in the experiment with Sam68 (KHDRBS1) is 1.29; in experiment [7] it was 0.726; in [8] it was 0.952; in experiment [9] it was -0.295; in experiment [10] it was 0.973; in experiment [11] it was 0.63. Also, the composite z-score in experiment [12] was 0.398; in experiment [13], 1.31; in experiment [14] it was 0.631; in the experiment with Lefty1 it was 1.29; in [16] it was 0.467. Moreover, the composite Z-score in [1] was 1.74 (inactive). Further, the z-score was 1.2 in experiment [15] and 0.62 (inactive) in experiment [17].

Turning to `CC(C)c1ccc(NN2C(C(O)c3ccc4c(c3)OCO4)C=CC3C(=O)N(c4ccccc4)C(=O)C32)cc1` (stereo not given), the composite z-score with Albumin (Bos taurus) was 1; in experiment [2] it was 0.166; in experiment [3] it was -0.0267; in experiment [4], 0.564; in [5], 2.6; in experiment [6] it was 0.738. Besides, the composite z-score in the experiment with Sam68 (KHDRBS1) is 1.29; in experiment [7], -0.0586; in [8], 1.18; in [9], 1.57; in experiment [10], 1.19; in [11] it was 0.477. For the same compound, the composite z-score was 1.04 in [12]; 1.02 in [13]; -0.146 in experiment [14]; 0.545 in the experiment on Lefty1; 0.881 in experiment [16]. Moreover, the composite Z-score in experiment [1] was 0.491 (inactive). The z-score was -0.726 in experiment [15] and -1.72 (inactive) in experiment [17].

Regarding `O=C1[C@H]2[C@H]3[C@H](O)[C@H](O)CC(=NOC[C@@H](O)COCc4ccco4)[C@H]3CC[C@H]2C(=O)N1Cc1ccc2c(c1)OCO2`, the composite z-score with Albumin (Bos taurus) was -0.244; in experiment [2] it was -0.29; in [3] it was -0.17; in [4], -0.441; in experiment [5], -0.385; in experiment [6], 0.311. The composite z-score in the experiment on Sam68 (KHDRBS1) is 0.0595; in experiment [7], 1.49; in experiment [8], -1.26; in experiment [9] it was 0.729; in experiment [10], -0.413; in experiment [11], -0.237. The composite z-score in experiment [12] was -0.447; in experiment [13] it was 1.3; in experiment [14], 1.57; with Lefty1, 1.25; in experiment [16], -0.186. Moreover, the composite Z-score in experiment [1] is -0.377 (inactive). The figures for the z-score in experiment [15] and in [17] were -0.0273 and 0.546 (inactive), respectively.

Regarding `COC(=O)CC=C[C@H](C)[C@H](CO)NS(=O)(=O)c1ccc(C)cc1`, the composite z-score with Albumin (Bos taurus) was -0.333; in experiment [2], 0.0522; in [3] it was -0.13; in experiment [4] it was 0.131; in experiment [5], -0.0961; in experiment [6] it was 0.121. For the same compound, the composite z-score in the experiment with Sam68 (KHDRBS1) was 0.217; in experiment [7], 0.91; in [8] it was 0.579; in experiment [9], 0.422; in [10], 0.447; in experiment [11], 0.265. For the same compound, the composite z-score in experiment [12] is 0.466; in [13], 0.525; in experiment [14], 0.621; with Lefty1, 0.701; in [16] it was -0.037. Further, in experiment [1], the composite Z-score is 0.755 (inactive). Moreover, the results for the z-score in [15] and in experiment [17] were -0.655 and -0.54 (inactive), respectively.
